Results filed as inconclusive are left out. Entries that show only a call come without a potency. Activity calls are given as the source filed them. Unless noted, calls follow the shape of the dose curve; as a rule, active = well fitted curve in the direction sought with a large enough effect in the repeat runs; inconclusive = weak or mixed curves; inactive = no such curve, though single readings can be large; an effect the other way counts as inactive or inconclusive.
How the values were obtained:
[1] = molecular target: Retinoic acid receptor RXR-alpha (Homo sapiens) (UniProt P19793); assay: qHTS assay to identify small molecule agonists of the RXR signaling pathway (AID 1159527; calls by dose curve; also: nearly all actives have a fitted effect of over 35% in size)
Sequence of Retinoic acid receptor RXR-alpha (Homo sapiens) (P19793 whole entry, looked up): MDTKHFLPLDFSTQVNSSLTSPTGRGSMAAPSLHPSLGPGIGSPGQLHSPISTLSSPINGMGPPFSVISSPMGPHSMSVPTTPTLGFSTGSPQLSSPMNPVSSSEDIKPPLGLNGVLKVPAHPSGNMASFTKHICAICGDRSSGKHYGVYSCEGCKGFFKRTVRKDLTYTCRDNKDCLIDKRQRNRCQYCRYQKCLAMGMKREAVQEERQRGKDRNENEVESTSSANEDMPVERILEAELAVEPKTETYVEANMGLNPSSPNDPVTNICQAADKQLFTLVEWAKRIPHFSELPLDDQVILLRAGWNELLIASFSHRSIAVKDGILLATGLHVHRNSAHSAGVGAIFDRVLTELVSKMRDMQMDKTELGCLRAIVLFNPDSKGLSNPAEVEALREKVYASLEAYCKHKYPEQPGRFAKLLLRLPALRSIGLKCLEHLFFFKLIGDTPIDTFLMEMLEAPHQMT
Summary of the method: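 GeneBLAzer RXR-alpha-UAS-bla HEK 293T cells in 2% charcoal-stripped FBS medium were exposed to compounds for 16 hr at 37 C in agonist mode. Beta-lactamase reporter read as 460/530 nm FRET ratio after 2 hr substrate loading.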

[2] = qHTS assay to identify small molecule agonists of the RXR signaling pathway - cell viability counter screen (AID 1159529); also: nearly all actives have a fitted effect of over 50% in size; also: potency is read from the fitted curve at half-maximal effect
Summary of the method: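 RXR-alpha-UAS-bla HEK 293T cells in medium with 2% charcoal-stripped FBS were pre-incubated 5 hr, then compound-treated 16 hr at 37 C. Viability was read by CellTiter-Glo luminescence in the same wells as the beta-lactamase assay, with tetraoctyl ammonium bromide as positive control.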

[3] = qHTS assay to identify small molecule antagonists of the retinoid acid receptor (RAR) signaling pathway - cell viability counter screen (AID 1159551); also: nearly all actives have a fitted effect of over 35% in size
Summary of the method: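 Cytotoxicity counter screen in C3RL4 cells: 6 h compound exposure with 1 uM retinol (final), viability from cellular ATP by luminescence.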

[4] = qHTS assay to identify small molecule antagonists of the retinoic acid receptor (RAR) signaling pathway (AID 1159552; also: nearly all actives have a fitted effect of over 50% in size)
Summary of the method: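 Retinol signaling pathway inhibitors screened in C3RL4 RARE-luciferase reporter cells seeded overnight at 37 C, then compounds added with 1 uM (final) retinol as pathway substrate. After 6 hr at 37 C, luciferase luminescence read after 30 min at room temperature.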

[5] = qHTS assay to identify small molecule antagonists of the estrogen related receptor (ERR) signaling pathway from Tox21 library - cell viability counter screen (AID 1224834); also: nearly all actives have a fitted effect of over 30% in size; also: potency is read from the fitted curve at half-maximal effect
Summary of the method: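 Cytotoxicity of test substances is gauged in the same ERR cells used for the antagonist screen, after 17.5 h of compound treatment at 37 C, by CellTiter-Fluor fluorescence measured after 30 min.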

[6] = molecular target: Luciferin 4-monooxygenase (Photinus pyralis) (UniProt P08659); assay: qHTS assay to identify small molecule inhibitors of firefly luciferase (AID 1224835); also: nearly all actives have a fitted effect of over 25% in size; also: potency is read from the fitted curve at half-maximal effect
Sequence of Luciferin 4-monooxygenase (Photinus pyralis) (P08659 whole entry, looked up): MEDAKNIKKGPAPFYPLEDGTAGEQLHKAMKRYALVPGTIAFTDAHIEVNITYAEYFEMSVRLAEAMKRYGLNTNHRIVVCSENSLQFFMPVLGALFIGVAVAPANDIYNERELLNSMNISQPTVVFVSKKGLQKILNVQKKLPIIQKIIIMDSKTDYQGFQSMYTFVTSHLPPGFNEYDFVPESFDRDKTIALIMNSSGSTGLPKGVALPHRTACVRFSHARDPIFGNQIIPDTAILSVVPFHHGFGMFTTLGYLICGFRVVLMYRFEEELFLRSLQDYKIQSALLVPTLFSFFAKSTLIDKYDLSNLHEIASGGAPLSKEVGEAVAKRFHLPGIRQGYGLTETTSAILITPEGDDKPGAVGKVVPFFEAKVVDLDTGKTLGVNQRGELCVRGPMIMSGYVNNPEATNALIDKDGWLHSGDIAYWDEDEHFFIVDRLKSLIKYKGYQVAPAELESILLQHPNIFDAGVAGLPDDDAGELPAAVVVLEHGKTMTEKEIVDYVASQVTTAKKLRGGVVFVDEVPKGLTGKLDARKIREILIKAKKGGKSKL
Summary of the method: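 Quantitative HTS format; KM concentrations of both substrates. Purified P. pyralis FLuc activity quantified from luminescence images.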

[7] = qHTS assay to identify small molecule agonists of the constitutive androstane receptor (CAR) signaling pathway - cell viability counter screen (AID 1224836); also: nearly all actives have a fitted effect of over 45% in size; also: potency is read from the fitted curve at half-maximal effect
Summary of the method: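 HepG2 cells stably carrying hCAR and a CYP2B6-2.2kb reporter; 15-concentration compounds plus PK11195 (final 0.75 uM), 23 hr at 37 C/5% CO2. Viability read by CellTiter-Fluor fluorescence.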

[8] = molecular target: Nuclear receptor subfamily 1 group I member 3 (Homo sapiens) (UniProt Q14994); assay: qHTS assay to identify small molecule antagonists of the constitutive androstane receptor (CAR) signaling pathway (AID 1224838); also: nearly all actives have a fitted effect of over 40% in size; also: potency is read from the fitted curve at half-maximal effect
Sequence of Nuclear receptor subfamily 1 group I member 3 (Homo sapiens) (Q14994 whole entry, looked up): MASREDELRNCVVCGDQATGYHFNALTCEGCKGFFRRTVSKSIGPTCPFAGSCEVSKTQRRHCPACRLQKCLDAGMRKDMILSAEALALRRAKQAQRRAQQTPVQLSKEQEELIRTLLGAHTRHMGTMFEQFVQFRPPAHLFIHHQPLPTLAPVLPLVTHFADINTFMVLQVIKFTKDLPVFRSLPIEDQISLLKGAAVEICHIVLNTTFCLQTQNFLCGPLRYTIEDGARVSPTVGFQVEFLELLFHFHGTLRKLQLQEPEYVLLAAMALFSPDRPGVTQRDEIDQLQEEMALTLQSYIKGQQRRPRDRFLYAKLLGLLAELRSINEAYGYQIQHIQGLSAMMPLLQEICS
Summary of the method: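 Compounds were titrated across 15 concentrations onto HepG2 cells double-stably expressing hCAR and a CYP2B6-2.2kb reporter, together with 50 nM CITCO (final). After 24 h at 37 C, luciferase activity was measured by luminescence.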

[9] = molecular target: Nuclear receptor subfamily 1 group I member 3 (Homo sapiens) (UniProt Q14994); assay: qHTS assay to identify small molecule agonists of the constitutive androstane receptor (CAR) signaling pathway (AID 1224839); also: nearly all actives have a fitted effect of over 15% in size; also: potency is read from the fitted curve at half-maximal effect
Summary of the method: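 HepG2 cells stably co-transfected with hCAR and a CYP2B6-2.2kb luciferase reporter; compounds at 15 concentrations with 0.75 uM PK11195 present. After 24 hr at 37 C, luciferase read by ONE-Glo luminescence.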

[10] = qHTS assay to identify small molecule antagonists of the estrogen related receptor signaling pathway with the pleiotropic PPARgamma coactivator (PGC) from Tox21 10K library - cell viability counter screen (AID 1224840; active = well fitted cell-killing curve with a large enough effect in the repeat runs, not every such curve was filed as active; also: nearly all actives have a fitted effect of over 40% in size; also: potency is read from the fitted curve at half-maximal effect)
Summary of the method: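 Step one, plate 2,000 PGC/ERR cells per well; step two, incubate 6 h at 37 C/5% CO2; step three, pin-transfer compounds; step four, incubate 17.5 h; step five, add CellTiter-Fluor and read fluorescence after 30 min.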

[11] = qHTS assay to identify small molecule antagonists of the estrogen related receptor signaling pathway with the pleiotropic PPARgamma coactivator (PGC) from Tox21 10K library (AID 1224841; call rule not given here; also: actives are mostly falling curves and most rising ones were filed inactive; nearly all actives have a fitted effect of over 50% in size; also: potency is read from the fitted curve at half-maximal effect)
Summary of the method: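 Antagonism in this quantitative HTS is taken from loss of luciferase signal in PGC/ERR cells. Cells (2,000/well) are treated with compounds in DMSO after a 6 h settling period and read by One-Glo luminescence after 18 h.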

[12] = qHTS assay to identify small molecule agonists of the estrogen related receptor signaling pathway with the pleiotropic PPARgamma coactivator (PGC) from Tox21 10K library (AID 1224842); also: nearly all actives have a fitted effect of over 15% in size
Summary of the method: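 PGC/ERR reporter cells (NTP line) were seeded 2,000 per well, rested 6 h at 37 C/5% CO2, then pin-dosed with compounds in DMSO for 18 h at 37 C; luciferase read by One-Glo luminescence after 30 min at room temperature.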

[13] = qHTS assay to identify small molecule antagonists of the constitutive androstane receptor (CAR) signaling pathway - cell viability counter screen (AID 1224837); also: nearly all actives have a fitted effect of over 45% in size; also: potency is read from the fitted curve at half-maximal effect
Summary of the method: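 Multiplexed cytotoxicity read-out for the CAR antagonist screen: double-stable HepG2-CYP2B6-hCAR cells co-treated with 50 nM CITCO (final) and compound over 15 concentrations, incubated 23 hr, then assessed by CellTiter-Fluor fluorescence.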

[14] = qHTS assay to identify small molecule antagonists of the estrogen related receptor (ERR) signaling pathway - cell viability counter screen (AID 1224818);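 also: series mostly up to about 46 µM; viability measured after 17.5 h of compound exposure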
Summary of the method: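 Cells carrying the ERR pathway reporter were seeded and incubated for 6 hours before compound addition. After a 17.5-hour exposure at 37 C, live-cell protease activity was measured by CellTiter-Fluor fluorescence following 30 minutes of incubation.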

[15] = qHTS assay to identify small molecule antagonists of the estrogen related receptor (ERR) signaling pathway (AID 1224819;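 also: luminescence from an ERR-driven luciferase reporter measured with One-Glo reagent; series mostly up to about 46 µM; nearly all actives have a fitted effect of over 50% in size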)
Summary of the method: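 Compounds dissolved in DMSO were pin-transferred onto ERR cells that had been plated 6 h earlier, and cells were then incubated 18 h at 37 C; signal was luciferase luminescence via One-Glo.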

[16] = system: estrogen-related receptor alpha (ERRalpha) with PGC-1alpha coactivator, human; assay: qHTS assay to identify small molecule antagonists of the estrogen related receptor signaling pathway with the pleiotropic PPARgamma coactivator (PGC) (AID 1224821; calls by dose curve)
Summary of the method: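 Quantitative HTS for antagonism: PGC/ERR cells received compounds after 6 h attachment and were incubated 18 h at 37 C, with luminescence (One-Glo) as the endpoint.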

[17] = qHTS assay to identify small molecule antagonists of the estrogen related receptor signaling pathway with the pleiotropic PPARgamma coactivator (PGC) cell viability counter screen (AID 1224822;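 also: series mostly up to about 46 µM; viability read after 17.5 h compound exposure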)
Summary of the method: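 Seed PGC/ERR cells (2,000/well); incubate 6 h at 37 C/5% CO2; pin-transfer compounds in DMSO; incubate 17.5 h at 37 C; add CellTiter-Fluor; after 30 min read fluorescence.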

[18] = qHTS assay to identify small molecule agonists of the estrogen related receptor signaling pathway with the pleiotropic PPARgamma coactivator (PGC) (AID 1224823)
Summary of the method: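 Cell-based luciferase assay in the NTP-supplied PGC/ERR line, 2,000 cells/well; 18 h compound exposure at 37 C, luminescence after One-Glo.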

[19] = qHTS assay to identify small molecule agonists of the estrogen related receptor (ERR) signaling pathway (AID 1224820)
Summary of the method: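 Quantitative HTS of the LOPAC library used NTP ERR reporter cells treated 18 h at 37 C. Signal is luminescence after One-Glo addition and a 30 min room-temperature incubation.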

[20] = qHTS assay to identify small molecule agonists of the retinoic acid receptor (RAR) signaling pathway (AID 1159553)
Summary of the method: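 Agonist activity was scored in C3RL4 cells bearing a retinoic acid response element luciferase construct. Cells were treated with compounds for 6 hr at 37 C, and luciferase signal was measured as luminescence.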

Cc1ccccc1CCl
Potency [1]: inactive
Potency [2]: inactive
Potency [3]: inactive
Potency [4]: inactive
Potency [5]: inactive
Potency [6]: inactive
Potency [7]: inactive
Potency [8]: inactive
Potency [9]: inactive
Potency [10]: inactive
Potency [11]: inactive
Potency [12]: inactive

Clc1cccc2ccccc12
Potency [1]: inactive
Potency [2]: inactive
Potency [3]: inactive
Potency [5]: inactive
Potency [6]: inactive
Potency [7]: inactive
Potency [8]: inactive
Potency [9]: inactive
Potency [10]: inactive

ClCC(Br)CBr (stereo unspecified)
Potency [1]: inactive
Potency [2]: inactive
Potency [3]: inactive
Potency [4]: inactive
Potency [5]: inactive
Potency [6]: inactive
Potency [7]: inactive
Potency [13]: inactive
Potency [10]: inactive

O=C(O)CC(Cl)C(=O)O (stereo unspecified)
Potency [1]: inactive
Potency [2]: inactive
Potency [3]: inactive
Potency [5]: inactive
Potency [6]: inactive
Potency [7]: inactive
Potency [13]: inactive
Potency [8]: inactive
Potency [9]: inactive
Potency [10]: inactive
Potency [11]: inactive
Potency [12]: inactive

CCN(C)N=O
Potency [1]: inactive
Potency [2]: inactive
Potency [3]: inactive
Potency [4]: inactive
Potency [5]: inactive
Potency [6]: inactive
Potency [7]: inactive
Potency [8]: inactive
Potency [9]: inactive
Potency [10]: inactive

Cl/C=C\C[N+]12CN3CN(CN(C3)C1)C2
Potency [1]: inactive
Potency [2]: inactive
Potency [3]: inactive
Potency [5]: inactive
Potency [6]: inactive
Potency [8]: 61.1 µM (active)
Potency [9]: inactive
Potency [10]: inactive
Potency [11]: inactive
Potency [12]: inactive

C=CC(=O)NCNC(=O)C=C
outcome [14]: inactive
outcome [15]: inactive
Potency [16]: inactive
Potency [17]: inactive
outcome [18]: inactive

CC(C)N(CCC(C(N)=O)(c1ccccc1)c1ccccn1)C(C)C (stereo unspecified)
outcome [14]: inactive
outcome [15]: inactive
outcome [19]: inactive
Potency [17]: inactive

O=C1CN=C(c2ccccc2)c2cc(Cl)ccc2N1CC1CC1
Potency [2]: inactive
Potency [3]: inactive
Potency [4]: inactive
Potency [20]: inactive
Potency [6]: inactive
Potency [7]: inactive
Potency [13]: inactive
Potency [8]: inactive
Potency [10]: inactive
Potency [11]: 25.5 µM (active)
Potency [12]: inactive

COc1ccc(-c2ccccc2)cc1NNC(=O)OC(C)C
Potency [2]: inactive
Potency [3]: inactive
Potency [4]: inactive
Potency [5]: 63.7 µM (active)
Potency [6]: inactive
Potency [7]: inactive
Potency [8]: inactive
Potency [9]: 63.7 µM (active)
Potency [11]: 35.8 µM (active)
Potency [12]: inactive

C=CC(=O)OC(C)(C)C
Potency [2]: inactive
Potency [3]: inactive
Potency [4]: inactive
Potency [20]: inactive
Potency [5]: inactive
Potency [6]: inactive
Potency [7]: inactive
Potency [13]: inactive
Potency [8]: inactive
Potency [10]: inactive

c1cc2ccc3cccc4ccc(c1)c2c34
Potency [2]: 36.3 µM (active)
Potency [3]: inactive
Potency [4]: inactive
outcome [14]: inactive
outcome [19]: inactive
Potency [16]: inactive
Potency [17]: inactive
outcome [18]: inactive
Potency [6]: inactive
Potency [7]: inactive
Potency [13]: inactive
Potency [8]: inactive
Potency [9]: 36 µM (active)
Potency [10]: inactive
Potency [11]: inactive

CC(C)(C)c1cc([N+](=O)[O-])cc([N+](=O)[O-])c1O
Potency [2]: inactive
Potency [3]: inactive
Potency [5]: 15.3 µM (active)
Potency [6]: 70.8 µM (active)
Potency [7]: 13.6 µM (active)
Potency [13]: 15.3 µM (active)
Potency [8]: 17.2 µM (active)
Potency [9]: inactive
Potency [10]: 15.3 µM (active)

— PubChem BioAssay (Tox21)
